Consider 56 compounds from PubChem BioAssay AID463173 (ICCB-Longwood Screening Facility, Harvard Medical School, 2010).

Out of some 52,000 compounds screened, about 4,300 (8.3%) were called active. The sample holds actives, similar compounds and a random draw of the others, so the mix is not that of the screen. Unmarked numbers belong to inactive results. Cut-off read from the data, not from the text of the source: active = survival mostly below about 52% (no sharp cut-off); inactive = mostly above about 56%.

This assay concerns DeltatarO mutant. The assay is described as follows: growth inhibition of S. aureus wild type versus tarO mutant, primary screen, teichoic acid synthesis inhibitors, RN4220, OD600 (AID 463173). The following applies: OD600, 18 h, stronger effect = lower value, screened at 18.75 µg/mL (by protocol).
Consider `CCOc1cccc(C(=O)Nc2nc3c(s2)CC(C(C)(C)C)CC3)c1` (stereo unspecified), for which the survival is 77%. Next, `COc1ccc(CCNC(=O)c2ccc3c(c2)CCN3S(=O)(=O)c2ccccc2)cc1OC`: 88%.

With `CCOc1cccc(CC(=O)NCc2ccc3c(c2)CCN3C(=O)c2cccc(C)c2)c1OCC`, the survival is 54%. Next, `Cc1cc2n(n1)C(c1ccccc1)Nc1ccccc1-2` (stereo unspecified): 93%; `OC1CN=C2C=CC=CN2C1` (stereo unspecified): 89%. As to `Cc1cc(S(=O)(=O)Nc2ccc(O)c(Sc3nc4ccccc4s3)c2)ccc1Cl`, the survival is -1% (active). In the case of `CCOc1ccc(CNCCNC(=O)c2nonc2N)cc1` it was 84%. Take `CCCNC(=O)c1cc2nc(-c3ccc(Br)cc3)cc(C(F)(F)F)n2n1`: the survival was 51% (active). In the case of `COc1ccc(-c2nsc(NC(=O)C(C)Oc3ccc(Cl)c(C)c3)n2)cc1` (stereo unspecified) it was 45% (active); in that of `CCn1cc(C(=O)NCCc2ccc(Cl)cc2)c(=O)c2cc(S(=O)(=O)N3CCC(C)CC3)ccc21`, 105%; in that of `CCSc1nc2sc3c(c2c(=O)n1-c1ccc(C)cc1)CCCC3`, 0% (active). Next, `COc1ccc(CN2COc3ccc4c(-c5ccc(OC)cc5)cc(=O)oc4c3C2)cc1`: 65%; `CCc1ccc(NC(=O)CCc2c(C)nc3nc(-c4cc(OC)cc(OC)c4)nn3c2C)cc1`: 111%. In the case of `CSc1ccc(-c2nc3cc(C)ccn3c2Nc2ccc(C)cc2)cc1` it was 95%; in that of `CCCn1c(N2CCN(C(=O)Nc3ccc(OC)cc3)CC2)nc2ccccc21`, 104%. For the compound `Cc1cc2ncn(S(=O)(=O)c3ccc(S(=O)(=O)NCC4CCCO4)cc3)c2cc1C` (stereo unspecified), the survival was 82%. Next, `COc1ccc(C(=O)N2c3ccccc3C(C)(c3ccc(Cl)cc3)CC2(C)C)cc1` (stereo unspecified): 11% (active); `CNC(=O)CN(C1CCCCC1)S(=O)(=O)c1ccc(C)cc1`: 75%. Next, `Cc1cccc(-c2nc3c4ccccc4n(CC(=O)Nc4cccc(F)c4)c(=O)n3n2)c1`: 95%; `O=C(/C=C/c1ccccc1)Nc1ccc2c(c1)OCCO2`: 76%.

For `O=C(Cn1cc(S(=O)(=O)Cc2ccccc2Cl)c2ccccc21)Nc1cccc(C(F)(F)F)c1`, the survival was 75%.

Take `Cc1ccc2nc(-c3ccc(NC(=O)COc4ccc(Br)cc4Br)cc3)sc2c1`: the survival was 104%.

Consider `CCOc1ccc(CCNS(=O)(=O)c2c(C)nc3sc(C)cn3c2=O)cc1OCC`, for which the survival was 58%. Next, `Cc1cccc(OCC(=O)Nc2ccccc2C(=O)OCc2cc(=O)n3ccsc3n2)c1`: 77%; `Cc1c(-c2ccccc2)n(-c2ccccc2O)c2nc3c(c(=O)n(C)c(=O)n3C)n12`: 94%. In the case of `Cc1cccn2cc(-c3cccc(NS(=O)(=O)c4ccc(Cl)c(Cl)c4)c3)nc12` it was 101%; in that of `COc1ccc(N2CCN(CCCNC(=O)c3ccc4nc(Cc5ccccc5)oc4c3)CC2)cc1`, 93%; in that of `CCN1C(=O)C2C(c3ccc(F)cc3)NC(CCSC)(C(=O)OC)C2C1=O` (stereo unspecified), 54%. As to `CCN1CCN(C(=O)c2ccc3c(c2)N(Cc2ccccc2)C(=O)c2ccccc2S3(=O)=O)CC1`, the survival is 129%. In the case of `O=C(C1CC1)N1c2ccccc2Sc2ccccc21` it was 73%. As for `O=C1CC(Sc2ncccc2C(=O)O)C(=O)N1` (stereo unspecified), the survival was 95%.

Consider `O=C(Nc1cccc(C(F)(F)F)c1)N1CCC(CN2CCCCCC2)CC1`, for which the survival was 83%. In the case of `O=S(=O)(NCc1ccco1)c1ccc(-c2ccc(S(=O)(=O)NCc3ccco3)cc2)cc1` it was 64%; in that of `Cc1ccc(NC(=O)Cn2c(=O)c(C(F)(F)F)nc3ccccc32)cc1C`, 60%; in that of `Cc1ccc(SCc2nc(-c3ccc(C(=O)NCc4ccc(Cl)cc4)cc3)oc2C)cc1`, 76%. Next, `Cc1cc(F)ccc1NC(=O)c1sc2nc(-c3cccs3)ccc2c1N`: 45% (active); `Cc1noc(/C=C/N(C)C)c1S(=O)(=O)N1CCCC(C(=O)Nc2cccc(F)c2)C1` (stereo unspecified): 90%; `CCCOc1ccc(C2c3c(-c4ccccc4O)n[nH]c3C(=O)N2Cc2cccnc2)cc1` (stereo unspecified): 3% (active). In the case of `CC(=O)c1cccc(Nc2c3c(nc4nc(-c5cccs5)nn24)CCCC3)c1` it was 95%; in that of `COc1ccc(C2C(C(=O)Nc3cccnc3)=C(C)Nc3nc(SCc4ccccc4)nn32)cc1` (stereo unspecified), 57%; in that of `Cc1ccc(-c2nn(-c3ccccc3)c3c2cnc2ccccc23)cc1C`, 68%.

With `CC1=Nc2cc(C(=O)NCc3ccccc3Cl)ccc2Sc2c(C)ccc(C)c21`, the survival was 79%. Take `Cc1ccc(C)c(OCCn2cc(C(=O)c3ccco3)c3ccccc32)c1`: the survival was 104%. In the case of `Cc1ccccc1Nc1sc(C(=O)c2ccc(F)cc2)c(N)c1C(=O)NCCc1ccccc1` it was 81%; in that of `O=C(Cn1c(=O)ccc2cc(S(=O)(=O)N3CCCC3)ccc21)Nc1ccccc1`, 57%; in that of `COc1ccc(NC(=O)C2=C(C)C(=O)OC23CCN(C(C)C)CC3)cc1Cl`, 83%. In the case of `CCCN(C(=O)c1cc2c(=O)oc3ccccc3c2s1)c1ccc(CC)cc1` it was 31% (active); in that of `COc1ccc(NC(=O)CN2C(=O)COc3ccc(S(=O)(=O)NC4CCCC4)cc32)cc1OC`, 75%.

With `Cc1ccc(NC(=O)C(Cc2ccccc2)NS(=O)(=O)c2cccc3nsnc23)c(C)c1` (stereo unspecified), the survival is 125%. With `CN(C)CCCN(C(=O)c1cccs1)c1nc2ccc(F)cc2s1`, the survival is 92%.

For `CCC(C)c1ccc2oc(-c3ccc(NC(=O)c4cc5ccccc5o4)cc3)nc2c1` (stereo unspecified), the survival is 46% (active). For `COc1cccc(C2C=C(c3ccc(C)c(C)c3)Nc3nnnn32)c1OC` (stereo unspecified), the survival is 72%.

In the case of `O=C(c1noc2c1CCCCC2)N1CCN(c2cccc(Cl)c2)CC1`, the survival is 69%. Turning to `COc1ccc(-n2c(SCC(=O)N3CCC(C)CC3)nc3c([nH]c4ccccc43)c2=O)cc1`, the survival was 70%.

`COc1ccc(N2C(=O)CC(N3CCCCC3C)C2=O)cc1` (stereo unspecified): the survival is 106%.

For the compound `COCCN1C(=O)c2oc3cc(C)cc(C)c3c(=O)c2C1c1cccc(O)c1` (stereo unspecified), the survival was 71%.
